From PubChem BioAssay come the findings set out here.

The structures appear in SMILES notation. “And” between values parts separate entries of the source, which are not always exact repeats. Identical values can stand only once. The source made the active and inactive calls.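 Rule for the calls, unless noted: active = thallium flux through the channel raised or lowered by more than 3 SD from vehicle-only wells, actives on both sides; inactive = the rest.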

Experiment [1] in a line: P. berghei load reduction in hepatocytes – cell-based, HepG2, luciferase luminescence, HepG2 viability, primary screen (AID 624349; in the data active = parasite load remaining mostly below about 12%, no sharp cut-off; inactive = mostly above about 10%;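 note: 100% = mean of DMSO negative control wells on the same plate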). Particulars: P. berghei liver stage in HepG2, luciferase luminescence, concentration not given here; parasite load remaining: stronger effect = lower value; viability: measured here: HepG2 viability without parasites.
The nature of experiment [2]: signal quenchers or enhancers, Cy5 substrate/SSB – biochemical, NIH Clinical Collection, E. coli SSB, artefact control for HCV NS3 helicase inhibitor project (AID 743268; call rule not given here). Particulars: Cy5-oligo bound E. coli SSB, fluorescence interference.
Experiment [3] relates to Hepatitis C virus NS3 helicase. The experiment can be described thus: blockers of NS3h binding to DNA – biochemical, fluorescence polarization, NIH Clinical Collection, primary screen (AID 743270; call rule not given here). Particulars: NS3 helicase binding to Cy5-dT15 DNA, stronger effect = higher value, concentration not given here.
For experiment [4], the target named is Single-stranded DNA-binding protein (Escherichia coli (strain K12)) (UniProt P0AGE0). The experiment can be described thus: SSB-ssDNA binding inhibitors – biochemical, fluorescence polarization, NIH Clinical Collection, counter-screen for HCV NS3 helicase inhibitor project (AID 743271; in the data active = inhibition above about 28%). Particulars: E. coli SSB-DNA binding, stronger effect = higher value, concentration not given here. In general terms: Polarisation of emitted light reports the rotation of a fluorescent probe.

Experiment [5] in a line: compounds distorting NS3 helicase fluorescence signal – biochemical, NIH Clinical Collection, artefact control for HCV NS3 helicase inhibitor project (AID 743272; call rule not given here;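 note: HCV NS3 helicase with a Cy5 labelled single stranded DNA probe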). Particulars: fluorescence interference counterscreen, HCV NS3 helicase assay; stronger effect = lower value. Background: Counterscreens check selectivity or assay interference.
Experiment [6] can be described thus: viability loss with induced miR-34 in A549 – imaging, A549 dox-inducible miR-34, nuclei and caspase counts, primary screen (AID 1347080;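 active = compounds whose cell count with miR-34 switched on is under 0.7 times the count with it off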). Particulars: A549 miR-34 inducible, Hoechst nuclei count, 48 h.
A short description of experiment [7]: MELAS cybrid and Rieske KO viability enhancers – cell-based, MELAS cybrids, Rieske KO mouse fibroblasts, CellTiter-Glo, primary screen (AID 1508586;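 active = mean z-score across replicates of 1.96 or higher in either the MELAS or the Rieske mutant cell line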;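 note: z relative to plate mean and SD of compound and empty wells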). Particulars: low glucose. Background: ATP-based viability assays read luminescence as a measure of living cells.
The nature of experiment [8]: galactose survival enhancers in mitochondrial complex I cybrids – cell-based, galactose medium, ATP luminescence, primary screen (AID 1645843;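 active = z-score of at least 1.8 in each of two replicates, scored against plate mean and spread of sample wells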;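 note: positive z means more ATP and so rescue of galactose-driven cybrid death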). Particulars: complex I mutant cybrid cells, 72 h, stronger effect = higher value.
For experiment [9], the system named is F380Y. Kind of experiment: BK channel mutant inhibitors and activators – cell-based, U2OS BacMam, thallium flux, beta subunits, selectivity assay, profiling panel (AID 1259406).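 Note: initial slope of Thallos dye fluorescence rise after thallium is added; log ratio against the mean of 0.3% DMSO vehicle wells on the same plate.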 Particulars: U2OS BacMam BK variants, at 30 µM.
For experiment [10], the system named is F380Y/beta1. The description is as above. Particulars: U2OS BacMam BK variants, at 30 µM.
Experiment [11] relates to F380Y/beta2Delta. The description is as above. Particulars: U2OS BacMam BK variants, at 30 µM.
In experiment [12] the test system is F380Y/beta4. Described as above. Particulars: U2OS BacMam BK variants, at 30 µM.
For experiment [13], the target named is Calcium-activated potassium channel subunit alpha-1 (Homo sapiens) + Leucine-rich repeat-containing protein 26 (Homo sapiens) (UniProt Q12791+Q2I0M4). The description is as above. Particulars: U2OS BacMam BK variants, F380Y/Slo1WT/gamma1, at 30 µM.
Sequence of Calcium-activated potassium channel subunit alpha-1 (Homo sapiens) + Leucine-rich repeat-containing protein 26 (Homo sapiens) (Q2I0M4 whole entry, looked up, one chain of several): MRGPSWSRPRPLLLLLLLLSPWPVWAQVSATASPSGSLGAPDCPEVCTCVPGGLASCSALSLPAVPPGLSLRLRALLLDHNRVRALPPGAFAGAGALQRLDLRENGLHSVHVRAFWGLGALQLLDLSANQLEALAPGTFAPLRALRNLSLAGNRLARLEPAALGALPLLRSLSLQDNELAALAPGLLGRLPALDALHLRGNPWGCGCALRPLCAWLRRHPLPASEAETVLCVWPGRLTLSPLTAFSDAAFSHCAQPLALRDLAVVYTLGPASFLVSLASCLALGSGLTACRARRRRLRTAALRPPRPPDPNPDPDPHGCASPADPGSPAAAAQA
The test system of experiment [14] is R275C. The description is as above. Particulars: U2OS BacMam BK variants, at 30 µM.
Experiment [15] has as its system R275C/beta1. The description is as above. Particulars: U2OS BacMam BK variants, at 30 µM.
Experiment [16] deals with R275C/beta2Delta. Described as above. Particulars: U2OS BacMam BK variants, at 30 µM.
For experiment [17], the system named is R275C/beta4. Described as above. Particulars: U2OS BacMam BK variants, at 30 µM.
Experiment [18] has as its system R275C/Slo1WT/beta2. Described as above. Particulars: U2OS BacMam BK variants, at 30 µM.
Experiment [19] has as its system Neuropilin-2 / VEGF-C interaction (human). The experiment can be described thus: small molecules blocking Neuropilin-2/VEGF-C interaction – biochemical, microplate binding format, z-score (AID 743281; call rule not given here). Particulars: microplate NRP2/VEGF-C binding assay; stronger effect = lower value.
Experiment [20] is described as follows: modulation of C. elegans fzo-1 (AID 1259413; call rule not given here;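 note: fzo-1 mutant C. elegans worms in liquid wells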). Particulars: C. elegans fzo-1 modulator screen, mean read-out; stronger effect = higher value.
Where [21] appears, read: stronger effect = lower value, cell number ratio, induced over uninduced.
[22] abbreviates: measured here: relative caspase fold change +Dox/-Dox.
[23] abbreviates: measured here: total cells with miR-34 induction, stronger effect = lower value.
Where [24] appears, read: measured here: total cells without miR-34 induction.
The mark [25] stands for this setting: MELAS cybrid survival, CellTiter-Glo 48 h, stronger effect = higher value.
Setting [26] is: Rieske KO mouse fibroblast survival, CellTiter-Glo 72 h.

A word on the viability: it is a read-out of living cells in per cent, often relative to untreated cells. Usually inhibition stands for the drop in the measured response relative to a control, in per cent. As to `O=c1[nH]c(=O)n(C2CC(O)C(CO)O2)cc1F` (centres undefined), the parasite load remaining in [1] is 68.3% (inactive). The viability in experiment [1] stood at 115%. For the same compound, the fluorescence ratio was 1.03 (inactive) in experiment [2] and 1.04 (inactive) in experiment [5]. The inhibition was -1.36% (inactive) in [3] and 1.81% (inactive) in [4]. Further, the fold change is 1.17 (inactive) and 1.12 (inactive) in experiment [6] (setting [21]); 3.66 and 0.771 in [6] (setting [22]). The cell count is 2970 and 2380 in experiment [6] (setting [23]); 2550 and 2130 in [6] (setting [24]). The z-score in [7] (setting [25]) was -0.408 (inactive); in [7] (setting [26]), 0.487; in experiment [8] it was -1.07 (inactive). Also, the log fold change Tl+ flux in experiment [9] was -0.00405 (inactive); in experiment [10] it was 0.0394 (inactive); in experiment [11], 0.0245 (inactive); in [12], 0.0173 (inactive); in experiment [13] it was -0.00699 (inactive); in [14], 0.0218 (inactive). Also, the log fold change Tl+ flux was 0.000317 (inactive) in experiment [15], 0.0028 (inactive) in experiment [16], -0.0029 (inactive) in experiment [17] and -0.136 (active) in experiment [18].

Consider `CC(=O)[C@@]1(O)CC[C@H]2[C@@H]3C[C@H](C)C4=CC(=O)CC[C@]4(C)[C@H]3CC[C@@]21C`, for which the parasite load remaining in experiment [1] is 37.7% (inactive). The viability in experiment [1] came out at 68%. The figures for the fluorescence ratio in [2] and in [5] were 0.96 (inactive) and 0.95 (inactive), respectively. Besides, the figures for the inhibition in [3] and in experiment [4] were -0.22% (inactive) and -0.39% (inactive), respectively. Moreover, the z-score in experiment [19] was -0.215 (inactive). In addition, the mean signal in [20] is 243 (inactive). In addition, the log fold change Tl+ flux is 0.0243 (inactive) in experiment [9]; 0.0476 (inactive) in experiment [10]; 0.0349 (inactive) in [11]; -0.018 (inactive) in [12]; 0.00484 (inactive) in [13]; -0.0195 (inactive) in experiment [14]. In addition, the log fold change Tl+ flux was 0.0286 (inactive) in [15], -0.00744 (inactive) in experiment [16], 0.0101 (inactive) in [17] and -0.0331 (inactive) in [18].

`Fc1ccc(C2CCNCC2COc2ccc3c(c2)OCO3)cc1` (centres undefined): the parasite load remaining in [1] is -4.52% (inactive). Further, the viability in experiment [1] was 0.26%. Besides, the fluorescence ratio was 1 (inactive) in experiment [2] and 0.83 (inactive) in experiment [5]. The values for the inhibition in experiment [3] and in [4] were -15% (inactive) and 3.34% (inactive), respectively. Moreover, the fold change in experiment [6] (setting [21]) is 0.992 (inactive) and 1.04 (inactive) and 0.943 (inactive); in experiment [6] (setting [22]) it was 1.42 and 1.09 and 2.45. Moreover, the cell count is 5960 and 7070 and 8540 in [6] (setting [23]); 6000 and 6830 and 9050 in experiment [6] (setting [24]). In addition, the z-score in [7] (setting [25]) is -1.22 (inactive); in experiment [7] (setting [26]) it was 0.964; in experiment [8] it was -0.98 (inactive) and -1.43 (inactive). In addition, the log fold change Tl+ flux in experiment [9] was 0.146 (active); in [10], 0.116 (inactive); in experiment [11] it was 0.246 (active); in [12], 0.274 (active); in experiment [13] it was 0.0579 (inactive); in experiment [14], 0.0588 (inactive). In addition, the log fold change Tl+ flux in experiment [15] was 0.254 (active); in experiment [16], 0.126 (active); in experiment [17], 0.218 (active); in experiment [18], -0.0537 (inactive).

As for `c1ccc(-c2ccccn2)nc1`, the fold change in experiment [6] (setting [21]) was 0.97 (inactive); in [6] (setting [22]), 1.38. Further, the values for the cell count in [6] (setting [23]) and in experiment [6] (setting [24]) were 9830 and 10100, respectively. The z-score in [8] is 0.54 (inactive). Further, the log fold change Tl+ flux was -0.0156 (inactive) in experiment [9]; -0.0247 (inactive) in experiment [10]; 0.0286 (inactive) in experiment [11]; 0.0375 (inactive) in [12]; 0.0137 (inactive) in experiment [13]; 0.0175 (inactive) in [14]. For the same compound, the log fold change Tl+ flux was -0.0449 (inactive) in experiment [15], 0.0381 (inactive) in experiment [16], -0.011 (inactive) in experiment [17] and 0.000803 (inactive) in [18].
